FLuc inh: blocks purified firefly luciferase enzyme activity; purified P. pyralis luciferase, luminescence, biochemical; Potency, µM (titrated, usually from 115 µM), actives largely listed as inhibitors; actives 2.5% (n = 76,000); also: nearly all actives have a fitted effect of over 65% in size
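FLuc 10nM, D-luciferin 10uM, ATP 10uM, Mg acetate 10mM, Tris acetate pH 7.5, Tween/BSA; cpd qHTS; enzyme added last; CCD luminescence.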
3T3 cytotox: kills NIH 3T3 cells | NIH 3T3 viability, CellTiter-Glo ATP luminescence, 48-72 h | Potency, µM (top dose mostly 96.7 µM), actives largely listed as inhibitors | actives 4.3% (n = 94,000); also: nearly all actives have a fitted effect of over 55% in size
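Viability of NIH 3T3 cells after 48 or 72 hr compound treatment at 37 °C was assessed by CellTiter-Glo, with luminescence imaged following a 10 min room-temperature step.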
HEK cytotox: kills HEK 293 cells. AID 1345083. Potency, µM (series often up to 115 µM), most hits filed as inhibitors. HEK 293 viability, ATP luminescence (CellTiter-Glo), 48-72 h. actives 6.6% (n = 94,000); also: nearly all actives have a fitted effect of over 60% in size
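Viability of HEK 293 cells, plated at 250 cells/well, was judged by cellular ATP after compound treatment for 48 or 72 hr. Luminescence was imaged 10 min after CellTiter-Glo addition at room temperature.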
hNpr1 antagonist: blocks ANP-stimulated signaling of human Npr1 receptor. P16066. Potency, µM (doses to about 46.3 µM), actives largely listed as inhibitors. actives 1.6% (n = 76,000). HEK293 hNpr1 GloSensor cGMP, ANP-stimulated luminescence; calls by dose curve; also: nearly all actives have a fitted effect of over 60% in size
Target sequence (P16066 whole entry, looked up): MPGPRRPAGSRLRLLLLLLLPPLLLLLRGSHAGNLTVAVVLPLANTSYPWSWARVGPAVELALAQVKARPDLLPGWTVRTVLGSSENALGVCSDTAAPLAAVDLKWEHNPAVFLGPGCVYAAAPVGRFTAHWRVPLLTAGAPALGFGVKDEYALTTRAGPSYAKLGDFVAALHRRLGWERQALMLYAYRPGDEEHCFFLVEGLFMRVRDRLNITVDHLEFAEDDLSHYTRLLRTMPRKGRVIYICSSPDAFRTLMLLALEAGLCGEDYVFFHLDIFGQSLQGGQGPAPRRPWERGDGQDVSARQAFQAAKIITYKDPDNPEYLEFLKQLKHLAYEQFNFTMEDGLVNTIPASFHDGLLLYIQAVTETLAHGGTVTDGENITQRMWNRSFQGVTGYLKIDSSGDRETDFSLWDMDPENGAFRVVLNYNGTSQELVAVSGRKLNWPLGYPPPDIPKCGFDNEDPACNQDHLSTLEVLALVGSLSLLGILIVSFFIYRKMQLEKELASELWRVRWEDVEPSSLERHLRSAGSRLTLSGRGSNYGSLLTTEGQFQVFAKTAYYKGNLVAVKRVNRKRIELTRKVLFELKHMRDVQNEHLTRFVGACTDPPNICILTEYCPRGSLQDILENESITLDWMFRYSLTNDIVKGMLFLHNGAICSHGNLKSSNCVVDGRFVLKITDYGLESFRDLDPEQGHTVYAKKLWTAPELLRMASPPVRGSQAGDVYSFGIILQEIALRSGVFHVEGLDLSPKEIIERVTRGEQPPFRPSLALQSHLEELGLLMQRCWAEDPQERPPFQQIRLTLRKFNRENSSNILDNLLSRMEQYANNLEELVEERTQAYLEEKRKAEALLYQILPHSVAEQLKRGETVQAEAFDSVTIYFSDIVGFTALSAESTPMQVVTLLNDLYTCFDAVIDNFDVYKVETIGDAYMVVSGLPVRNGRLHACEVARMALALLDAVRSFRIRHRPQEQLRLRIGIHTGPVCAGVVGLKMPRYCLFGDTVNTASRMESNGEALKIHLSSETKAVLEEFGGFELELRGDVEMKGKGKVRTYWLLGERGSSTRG
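HEK293 cells stably expressing human Npr1 and cGMP GloSensor pGS-40F, loaded 2 h with 2% GloSensor reagent, given compound 30 min at room temperature. Luminescence read before and 20 min after 0.1 nM hNppA.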
Each line names hits and unclear results; the compound was inactive in the other large screens. An excerpt weighted towards active compounds, which were near 11% of everything screened. Unless noted, calls follow the shape of the dose curve; as a rule, active = well fitted curve in the direction sought with a large enough effect; inconclusive = small, poorly fitted or top-dose-only effect, or another doubt; inactive = no such curve, though single readings can be large; an effect the other way counts as inactive or inconclusive.

COc1ccc(-c2cc(N3CCCN(C(=O)c4ccc(Cl)cc4)CC3)n[nH]2)cc1	HEK cytotox inconclusive
COc1ccc(-c2cn3c(n2)CO[C@@H](CNC2CCC2)C3)cc1	FLuc inh 56.2µM
Cc1cc(CNC(=O)Cc2nonc2C)c2[nH]c(-c3ccccc3)c(C)c2c1	FLuc inh 10µM, HEK cytotox inconclusive
CN(Cc1ccc(-c2ccccc2)cc1)C(=O)C1CC1	FLuc inh 50µM, 3T3 cytotox inconclusive, HEK cytotox inconclusive, hNpr1 antagonist inconclusive
O=C(Cc1ccc(F)cc1)N1CCCC(C(=O)N2CCCC2c2nc3ccncc3[nH]2)C1 (centres undefined)	none (no result: FLuc inh, hNpr1 antagonist)
COc1cccc(Nc2cnc3ccc(-c4ccccc4OC)nn23)c1	3T3 cytotox inconclusive, HEK cytotox 79µM
O=C(NCc1ccc2c(c1)OCO2)c1cnc2c(c1)N(C(=O)CCc1ccccc1)CCC2	3T3 cytotox inconclusive, HEK cytotox inconclusive
O=C(NCC1CN(S(=O)(=O)c2cccnc2)CC12CCOCC2)N1CCCC1 (centres undefined)	none (no result: FLuc inh, hNpr1 antagonist)
CC(C)(C)C(=O)NC1CN(c2ccnc3ccnn23)C1	none (no result: FLuc inh, hNpr1 antagonist)
Cc1ccc(Nc2ccnc(N3CCC(NC(=O)c4ccccc4F)CC3)n2)cc1	3T3 cytotox inconclusive, HEK cytotox 50µM (no result: FLuc inh, hNpr1 antagonist)
OC1(c2csc(CN3CCc4ccccc4C3)n2)CCN(C2CCC2)CC1	3T3 cytotox 100µM, HEK cytotox 71µM
CC(=O)N1CCCC2(C1)CN(C)c1ccc(C(=O)NCCc3ccccc3)cc12 (centres undefined)	HEK cytotox inconclusive
COc1ccc(-c2cc(N3CCCC(NC(=O)c4cccc(OC)c4OC)C3)n[nH]2)cc1 (centres undefined)	FLuc inh inconclusive, 3T3 cytotox inconclusive, HEK cytotox inconclusive
COc1ccc2c(C)c(C(=O)N3CCOC(c4ccc(F)cc4)C3)oc2c1 (centres undefined)	3T3 cytotox inconclusive, HEK cytotox inconclusive
C[S+](=O)([O-])N1CCc2nc(-c3ccccc3)nc(-c3ccc(Cl)cc3)c2C1	none
COC(=O)[C@@H]1Cc2c([nH]c3ccccc23)[C@@H]2C[C@@H](NC(C)C)C[C@@H](c3ccc(F)cc3)N12	3T3 cytotox 28µM, HEK cytotox 28µM
O=C(NCc1ccc2c(c1)OCO2)C1CCc2sc(C(=O)N3CCCCCC3)cc2C1 (centres undefined)	3T3 cytotox inconclusive, HEK cytotox inconclusive, hNpr1 antagonist 22.4µM
CC(C)c1ccc(CC(=O)N2CCCc3ncc(C(=O)NCCN(C)C)cc32)cc1	3T3 cytotox 100µM, HEK cytotox inconclusive
CCN(Cc1ccncc1)C(=O)[C@@H]1CCCN(Cc2ccccc2)[C@@H]1COC	none (no result: FLuc inh, hNpr1 antagonist)
CO[C@H]1CN(C2CCN(C(=O)CN3CCCC3=O)CC2)[C@H]1c1cccnc1	none (no result: FLuc inh, hNpr1 antagonist)
COc1ccc(Nc2ccnc(N3CCN(C(=O)c4ccccc4Cl)CC3)n2)cc1	3T3 cytotox inconclusive, HEK cytotox 39.8µM (no result: FLuc inh, hNpr1 antagonist)
CC1=C[C@@H](CNS(C)(=O)=O)[C@H](C(C)C)C[C@H]1Cc1nnc(-c2ccccc2F)o1	3T3 cytotox inconclusive, HEK cytotox inconclusive
Cc1ccc(OCc2nc(C3CN(C(=O)C4(c5ccccc5)CC4)C3)no2)cc1	3T3 cytotox inconclusive, HEK cytotox inconclusive
O=C1CC2(CCN(C(=O)C3CCN(C(=O)Cc4cccc(Cl)c4)CC3)CC2)Oc2ccccc2N1	3T3 cytotox inconclusive, HEK cytotox 39.8µM (no result: FLuc inh, hNpr1 antagonist)
O=C(c1ccccc1)N1CCC(c2nn(-c3ccccn3)c(=O)[nH]2)CC1	none (no result: FLuc inh, hNpr1 antagonist)
CN1CCCC1c1nc(C2CN(C(=O)CCCc3c[nH]c4ccccc34)C2)no1 (centres undefined)	HEK cytotox inconclusive
COc1cccc(-c2cn3cc(C(=O)NCCc4ccc(Cl)cc4)nc3s2)c1	HEK cytotox 31.6µM (no result: FLuc inh, hNpr1 antagonist)
CCOc1ccc(CC(=O)N2CCC(Cc3nc(C(C)C)no3)CC2)cc1OCC	3T3 cytotox inconclusive, HEK cytotox inconclusive
CCN1CCN(C(=O)c2cn3cc(-c4cccc(C(F)(F)F)c4)sc3n2)CC1	none (no result: FLuc inh, hNpr1 antagonist)
O[C@H]1CN[C@H](c2nc(-c3ccc(OC(F)(F)F)cc3)no2)C1	FLuc inh 32µM, HEK cytotox inconclusive
CN(C)Cc1cc(C[C@@H]2C[C@H](NC(=O)C3CCC3)C2(C)C)no1	HEK cytotox inconclusive
Cc1ccc(-c2cn3cc(C(=O)NCC4CCCCC4)nc3s2)cc1	none (no result: FLuc inh, hNpr1 antagonist)
CN(c1ccccc1)c1cc(=O)c2ccnc(-c3ccnn3C)c2o1	3T3 cytotox 35.5µM, HEK cytotox inconclusive
CN(C)CCNC(=O)C[C@@H]1CCNC[C@@H]1Cc1cc(-c2ccc(C(C)(C)C)cc2)on1	3T3 cytotox 39.8µM, HEK cytotox 31.6µM
O=C(Cc1ccccn1)N1CCCC(C(=O)N2CCC(N3CCOCC3=O)CC2)C1 (centres undefined)	none (no result: FLuc inh, hNpr1 antagonist)
O=C1NCCCCCCN(Cc2ccncc2)[C@@H]2CN(C(=O)C3CCCCC3)CC[C@@H]12	3T3 cytotox inconclusive, HEK cytotox 45µM
CCn1c(CO)nnc1C1CC(NC(=O)c2sccc2N)C1 (centres undefined)	3T3 cytotox inconclusive
CC(C)(Oc1nn(CCN2CCOCC2)c2ccccc12)C(=O)NCc1ccccc1	HEK cytotox inconclusive
CN(Cc1ccc(F)cc1)C(=O)C(C)(C)C	none
CC(C)[C@@H]1C[C@@H]2C[C@@H](N(C)Cc3ccccc3)C[C@]2(c2ccccc2)CO1	HEK cytotox inconclusive (no result: FLuc inh, hNpr1 antagonist)
CCOC(=O)C1c2c(OC)ccc3c2C(=CC(C)(C)CO3)CN1C(C)=O (centres undefined)	HEK cytotox inconclusive (no result: FLuc inh, hNpr1 antagonist)
CCN1CCN(CCNC(=O)c2cc(-c3ccc(Cl)cc3)cn2CC)CC1	3T3 cytotox 20µM, HEK cytotox 28.2µM
CNC(=O)c1cc(C2CC2)nc2c1c(C1CCCN1C(=O)c1ccccc1)nn2C (centres undefined)	none (no result: FLuc inh, hNpr1 antagonist)
O=C(NCC(F)(F)F)C1CCN(Cc2ccccc2-c2ccccc2F)CC1	none (no result: FLuc inh, hNpr1 antagonist)
CC(C)Oc1cc(-c2ccc(C(C)N3CCOCC3)cc2)nc(N)n1 (centres undefined)	FLuc inh 35µM, 3T3 cytotox inconclusive, HEK cytotox inconclusive
COC(=O)[C@@H]1Cc2c([nH]c3ccccc23)[C@H]2C[C@@H](NC(C)C)C[C@@H](c3ccc(C)cc3)N21	3T3 cytotox 40µM, HEK cytotox 35µM
CN1CCN(C(=O)c2cc(-c3ccc(Cl)cc3Cl)nc3c2cnn3C)CC1	none (no result: FLuc inh, hNpr1 antagonist)
CC(C)(C)C(Cn1ccnc1)NC(=O)c1cc(COc2ccc3c(c2)CCCC3)on1 (centres undefined)	FLuc inh inconclusive, 3T3 cytotox 20µM, HEK cytotox 25µM
O=C(Nc1cccc(C(F)(F)F)c1)c1nc2c(o1)CCN(Cc1ccccc1)CC2	3T3 cytotox inconclusive, HEK cytotox inconclusive
